Results filed as inconclusive are left out. A number with no mark means an inactive call. Activity calls are given as the source filed them. The call rests on the fitted dose curve; in most records, active means well fitted activation curve with a large enough effect; inconclusive means small, poorly fitted or top-dose-only effect; inactive means no such curve, though single readings can be large or run the other way.
Experiment: qHTS assay for re-activators of p53 using a Luc reporter: Hit Validation; further: nearly all actives have a fitted effect of over 75% in size; on activation: 0% is about no effect
Conditions: p53-responsive luciferase reporter cells, luminescence, H1299 line expressing heat-sensitive Ala138Val p53; series mostly up to 46.1 µM; activation: at the top concentration
Excerpt: The p53 tumor suppressor plays a key role in suppression of tumorigenesis and in human carcinogenesis. It is frequently found inactivated in human cancers, mainly by point mutation. These point mutations are found in a wide variety of human cancers and a majority of them affect the DNA binding domain of the protein. The point mutations either alter native p53 conformation or abolish DNA contact. Additionally, cancer cells with p53 mutations are more resistant to chemo-radiation therapies.
In order to find activators to reactivate this important protein, a cell-based screen for p53-dependent luciferase-reporter expression was developed. A p53-null H1299 lung cancer cell line was stably co-transfected with a temperature sensitive p53 mutant, p53-A138V, and a p53-responsive BP100-luciferase reporter. This cell model has previously been characterized in a gene chip profiling experiment for p53 activation. By lowering the culture temperature from 37 deg C (mutant p53 conformation) to 32 deg C (w.t. p53 conformation), a 30-60 fold increase in activation of luciferase activity is observed. At assay temperate, 37 deg C, basal reporter expression is very low and after the addition of detection reagent, a luminescent read-out is carried out. This is the hit validation assay, confirming the hits identified from the primary screen.
NIH Chemical Genomics Center [NCGC]
NIH Molecular Libraries Probe Production Centers Network [MLPCN]
Assay Provider (PI): Yi Sung, University of Michigan at Ann Arbor
5ul of 1000 cells per well are dispensed in all wells except column 4, into white solid-bottom TC-treated Kalypsys plates. The cells are kept in Opti-MEM and supplemented with 10% FBS and dispensed using a Multidrop (Thermo). Then using the Kalypsys pin-tool, 23nl of compounds are pinned. The compounds are starting concentration at 10mM, with 1:5 dilution, 4 points, and the control compound nocodazole is pinned in column 1 at 25mM, 1:3 dilution, in duplicate, 25mM nocodazole is pinned in column 2. Please note, all concentrations are working concentrations. 5ul of 1pM purified luciferase enzyme is dispensed using the Kalypsys dispenser in column 4. Plates are incubated for 24 hrs at 37 deg C, 5% CO2, and 95% humidity. Then 4ul of the detection reagent Amplite (ABD Bioquest) is added using the Kalypsys dispenser. Plates are incubated for 10 min at ambient room temperature and are then read on the ViewLux (Perkin Elmer) using a clear filter for a luminescent read-out.
For `Cc1cc(NC(=O)c2ccc3nccnc3c2)ccc1Br`, the Potency was 4.11 µM (active). In the case of `Cc1ccc(-c2nnc(Oc3cccc(C)c3)c3ccccc23)cc1`, the Potency is reported as 7.31 µM (active). In the case of `CCN(CC)C(=O)CSC(=Nc1ccccc1F)NC#N`, the Potency is reported as 14.6 µM (active). With `CCN(CC)c1ccc(NC(=O)CN2CCN(CC(=O)Nc3ccccc3F)CC2)cc1` the “activation” value was 5.21%. With `Cc1cc(/C=C2/C(=O)NN(c3ccccc3)C2=O)c(C)n1-c1cccc(O)c1` the Potency was 10.3 µM (active). With `COC(=O)CSc1nc2cc3c(cc2cc1C#N)OCO3` the “activation” value was 16.1%. For `C=CCSC1=N/C(=C\c2cc(OCC)c(OC(C)=O)c([N+](=O)[O-])c2)C(=O)S1`, the “activation” value was 4.17%. With `COc1ccc(-c2cc(=O)c3ccccc3s2)cc1` the Potency was 4.11 µM (active). In the case of `CN(C(=O)CSc1nnc(-c2ccco2)o1)C1CCCCC1`, the “activation” value is reported as -86.5%. In the case of `CCc1nnc(NC(=O)CCC(=O)Nc2ccccc2)s1`, the “activation” value is reported as 2.08%. For `CCOc1ccc2c(c1)C(=NNC(=O)c1ccncc1)c1cc(OCC)ccc1-2`, the “activation” value was 18.2%. In the case of `CN(CC(=O)Nc1ccc(Cl)c(Cl)c1)C(=O)C1CCCC1`, the “activation” value is reported as -22.4%. For `Cc1ccc(S(=O)(=O)NCC(=O)NCC(=O)N2CCC(C)CC2)cc1`, the “activation” value was -10.9%. With `COCCCN(C(C)=O)c1nc(-c2ccc(OC)cc2)cs1` the Potency was 2.31 µM (active). With `Cc1ccc(S(=O)(=O)NCC(=O)N2CCc3ccccc3C2)cc1` the “activation” value was -22.4%. With `Cc1c(C(=O)NC2=NCCS2)oc2ccccc12` the Potency was 0.58 µM (active). For `Cc1ccc2nc(C(F)(F)F)c(C#N)c(N)c2c1`, the “activation” value was -34.9%. For `Cc1ccc(-c2nc(-c3cccnc3)no2)c(C)c1`, the Potency was 4.61 µM (active). In the case of `CCOc1ccc(-n2c(SCc3nc(-c4cccs4)no3)nnc2-c2ccncc2)cc1`, the “activation” value is reported as -12.5%. In the case of `O=C(N/N=C/c1cccs1)c1n[nH]c2c1CCC2`, the Potency is reported as 0.517 µM (active). For `COc1ccccc1C(=O)NC(=S)NNC(=O)c1sc2ccccc2c1Cl`, the “activation” value was 43.8%. For `Cc1ccc(S(=O)(=O)NCCOc2nc(N(C)C)nc(N3CCOCC3)n2)cc1`, the “activation” value was -7.81%. For `COc1ccc(S(=O)(=O)NC2CC(C)(C)NC(C)(C)C2)c2ccccc12`, the “activation” value was -12%. For `C/C(=N\NC(=O)c1cccs1)C(C)(C)C`, the “activation” value was -6.77%. With `Cc1cc(C(F)(F)F)c(C#N)c(SCC(=O)Nc2nc3ccccc3s2)n1` the Potency was 1.46 µM (active). For `COc1cc(C(C)=O)ccc1Oc1ncnc2c1cnn2-c1ccc(F)cc1`, the “activation” value was 9.9%. For `CC(=O)N(C)c1ccc(NC(=O)CCN2C(=O)c3ccccc3C2=O)cc1`, the “activation” value was -0.521%. In the case of `Cc1ccc(C(=O)Nc2ccn(C)n2)cc1`, the Potency is reported as 8.2 µM (active). For `O=C(NNC1=C(C(=O)C(F)(F)F)CCC1)c1cccc(O)c1`, the “activation” value was -18.8%. For `COc1ccc(C(=O)NC2CCc3ccccc32)cc1OC1CCN(C(C)C)CC1` (stereo not given), the “activation” value was 28.6%. With `COc1ccc(CCC(C)NCC(C)c2ccccc2)cc1` (stereo not given) the “activation” value was 17.2%. For `O=C(Nc1ccc(COc2ccccc2)cc1)c1cccc([N+](=O)[O-])c1`, the “activation” value was 21.9%. For `CN(C)c1ccc(C(=O)Nc2nc3c(s2)CCCC3)cc1`, the Potency was 0.082 µM (active). For `CCOC(=O)c1[nH]nc(C(=O)c2ccc(Br)cc2)c1O`, the “activation” value was -94.3%. With `O=C(NC(=S)NCCc1ccccc1)C1CCCCC1` the Potency was 23.1 µM (active). For `Nc1ccc(-c2cnc(-c3ccc(N)cc3)nc2)cc1`, the Potency was 0.291 µM (active). With `C/C(=N/NC(=O)c1ccc2c(c1)OCO2)c1ccc(NC(=O)C(F)(F)F)cc1` the Potency was 9.2 µM (active). With `CCOc1ccc(OCCSc2nc3ccccc3n2CC(=O)O)cc1` the “activation” value was -1.04%. With `O=C(Oc1ccc2ccccc2c1Cl)N1CCCCCC1` the Potency was 5.8 µM (active). For `Cc1cc([N+](=O)[O-])ccc1NC(=O)/C=C/c1cccs1`, the “activation” value was 40.6%.
Potency means the concentration at half of the fitted maximal effect.
